Source: ChEMBL document CHEMBL3988442, “University of Dundee, Small-Polar-MMV Screening Library” (2021)
The whole screen tested about 48,000 compounds, of which about 13,000 (27%) showed an effect of 50% or more. The list shows a part of the results.

Tested on: Wolbachia pipientis
Assay: Anti-Wolbachia Cell-Based Screen
Type: functional
Design: scale not given: in the data most compounds retested in dose-response had high values
Conditions: 5 µM

Structure (SMILES)	Percent Effect
CC(C)=CCN1C(=O)[C@H]2CC[C@@H]1CN(Cc1cccnc1N)C2	18.56%
Cc1cccc(CN2CC[C@@H]3[C@@H]2CCN3C(=O)Cc2cccs2)n1.O=C(O)C(F)(F)F.O=C(O)C(F)(F)F	101.6%
O=C(NC[C@H]1C[C@@H]2CCN1C[C@@H]2CN1CCCCC1)c1ccco1	3.904%
Cc1nc(CC(=O)N(C)C2CCCN(CCc3ccccc3)C2)cs1 (stereo not drawn)	10.74%
O=C1CSC(c2ccc(O)cc2)c2sccc2N1 (stereo not drawn)	-5.574%
COCCN1CCN(c2ccc(C)nn2)Cc2cccnc21.O=C(O)C(F)(F)F	-12.27%
COc1cc(CNCC(O)c2ccc(C)cc2)cc2c1OCCO2.Cl (stereo not drawn)	4.109%
Cc1ccc(C(=O)N2C[C@@H]3CCCO[C@@H]3[C@H](N3CCCC3)C2)cn1.O=C(O)C(F)(F)F.O=C(O)C(F)(F)F	-21.68%
O=C(c1ccccc1)N1CCO[C@@H]2CNC[C@@H]21	106.9%
CC(C(=O)N1CCCC1)N1CCCN(C(=O)Oc2ccccc2)CC1 (stereo not drawn)	21.65%
CC(C)(C)c1n[nH]c(C2CN(CC3CCC3)CCO2)n1 (stereo not drawn)	7.516%
CCc1cc(N2CCC(NC3CN4CCC3CC4)CC2)nc(N(C)C)n1 (stereo not drawn)	2.929%
CCCN1CCN(Cc2nccn2CC)C(C)C1 (stereo not drawn)	-20.72%
O=C(Cc1ccccc1)N1CCN(Cc2noc(C3CC3)n2)CC1	0.1776%
Cc1cc(CN2C[C@H]3CCC[C@@]3(COCc3csc(C)n3)C2)no1.O=C(O)C(F)(F)F	6.371%
Cc1cccc(CN2C(=O)C[C@H]3[C@@H]2CCN3Cc2nccs2)n1.O=C(O)C(F)(F)F.O=C(O)C(F)(F)F	101.6%
O=C(O)C(F)(F)F.O=C(O)C(F)(F)F.O=C1[C@H]2CN(C3CCOCC3)C[C@H]2CN1Cc1ccncc1	-10.38%
CCCN1C[C@H]2CC[C@@H]1CN(C(=O)Cn1c(C)cc(C)nc1=O)C2	-4.771%
CN(C)C(=O)CN1CC[C@H]2[C@H]1CCN2c1ncccn1.O=C(O)C(F)(F)F.O=C(O)C(F)(F)F	-4.997%
CC(C)(C)n1cc(C2=CCN(CCc3ccccn3)CC2)cn1	15.47%
COCCNC(=O)[C@H]1CN2CCC1C[C@@H]2Cn1cc(C(C)(C)C)nn1 (stereo partly drawn)	-20.26%
Cc1cc(CN2CC[C@H]3C[C@H](c4nc(C5CC5)cs4)O[C@@H]3C2)no1	106.7%

Structure (SMILES)	Percent Effect
CN(C)C(=O)CN1CCN(c2ncccn2)[C@@H]2CS(=O)(=O)C[C@@H]21	-3.142%
COC(=O)NCCC(=O)NC(C)Cc1ccccc1Br (stereo not drawn)	-17.72%
COc1c(Br)cc(Br)cc1CNC(C)Cn1cccn1 (stereo not drawn)	3.191%
CN(CC1Cc2ccccc2CN1C)C(=O)Cc1cccs1 (stereo not drawn)	4.108%
CCCc1nc(C(=O)N[C@H]2COC[C@@H]2N2CCN(C)CC2)cs1	87.61%
COCCN1CCN(c2cccc(C)n2)Cc2ccc(C)nc21.O=C(O)C(F)(F)F.O=C(O)C(F)(F)F	115.7%
CCC1CNCc2cc3c(C)ccc(C)c3nc2O1 (stereo not drawn)	108.6%
COc1cc(C2SCC(=O)Nc3ccsc32)cc(OC)c1OC (stereo not drawn)	-0.744%
O=C(c1ccc2c(c1)OCO2)N1CCC(C(=O)O)(c2ccccc2)CC1	117.1%
Cc1csc([C@@H]2C[C@@H]3CCN(Cc4cc(C)on4)C[C@H]3O2)n1	98.39%
CN(C)c1ncc2c(c1C(=O)O)CCN(Cc1ccco1)C2.O=C(O)C(F)(F)F.O=C(O)C(F)(F)F	87.52%
Cc1ccccc1-n1nc(C)c(CN(C)C(C)Cc2ccccn2)c1C.O=C(O)CC(O)(CC(=O)O)C(=O)O (stereo not drawn)	108.5%
Cn1ncc2c(N3CCCC4(CCNC4)C3)nc(C(C)(C)C)nc21 (stereo not drawn)	8.536%
O=C(NC[C@H]1C[C@@H]2CCN1C[C@@H]2CN1CCOCC1)Nc1ccccc1	10.54%
COC[C@]12COC[C@H]1CN(Cc1cccnc1OC)C2	3.857%
CCN1CCN(Cc2csc(C(C)C)n2)CC1	-0.2652%
Cc1cccc(CN2CC3C[C@]3(NC(=O)c3ccoc3)C2)n1 (stereo partly drawn)	-6.434%
N#Cc1cnc2ccccc2c1N1CCNCC1	-0.76%
CCS(=O)(=O)N1CCC2(C1)C(=O)N(C)CCN2Cc1ccncc1.O=C(O)C(F)(F)F.O=C(O)C(F)(F)F (stereo not drawn)	-0.1551%
CCC1CCCCN1CCc1ccncc1 (stereo not drawn)	-22.38%
O=C(Cc1ccc(CO)cc1)N1CCN(CC2CC2)[C@@H]2CS(=O)(=O)C[C@@H]21	-14.38%
CO[C@@H]1CCN(c2ncc(F)cn2)[C@@H]2CN(CC3CC3)C[C@@H]21	9.085%

Structure (SMILES)	Percent Effect
CCC(O)Cn1cc(C2=CCN(Cc3cc(O)nc(C)n3)CC2)cn1 (stereo not drawn)	5.407%
CC(=O)N1CCC2(CC1)NC(=O)[C@H]1CN(Cc3cccnc3)C[C@H]12	-21.72%
Cc1cccc(CN2C(=O)CCC23CCNCC3)n1.O=C(O)C(F)(F)F.O=C(O)C(F)(F)F	115.6%
Cn1ncc2c(N3CCCN4CCC[C@H]4C3)nc(C(C)(C)C)nc21	135.6%
O=C(N[C@H]1CN(Cc2cccs2)[C@@H]2CCCO[C@H]12)c1cccnc1.O=C(O)C(F)(F)F.O=C(O)C(F)(F)F	-1.494%
CC(C)(CNc1ccc(C#N)c(C(F)(F)F)c1)C(N)=O	-0.8311%
CCCn1cc(C(=O)NCC(=O)NC2CC2)c(C)n1	8.869%
O=C(O)C(F)(F)F.O=C(O)C(F)(F)F.c1ccc(O[C@H]2CO[C@@]3(CCCN(Cc4nccs4)C3)C2)nc1	12.82%
O=C(C1CCC1)N1CCO[C@@H]2CNC[C@@H]21	7.79%
CCOc1ccc(-c2cc(CCN)ccc2OC)cc1	7.711%
Cc1ccc2c(c1)C(NC(C)C)CC21CCNCC1.Cl (stereo not drawn)	-5.487%
Cc1noc(C)c1CN1C[C@H](OCC2CC2)[C@H]2OCCC[C@H]21.O=C(O)C(F)(F)F	2.314%
Fc1cccc(CN2CCC3(CCN3c3ncccn3)C2)c1.O=C(O)C(F)(F)F (stereo not drawn)	74.85%
CN(C)Cc1cncc2c1CCN(CC(=O)N(C)C)C2	91.67%
Cl.Cl.Cn1ccc(CN2CCOCC23CCNCC3)n1	-7.915%
CN(C)Cc1cncc2c1CCN(C1CCOCC1)C2.Cl.Cl.Cl	89.69%
CCS(=O)(=O)N1CCN(CCOC)c2ncccc2C1	117.1%
O=C(Cc1cccs1)N1C[C@@H]2OCCN(CC3CCCC3)[C@@H]2C1.O=C(O)C(F)(F)F	-11.83%
CS(=O)(=O)NC1CC2(CCN(CCF)CC2)Oc2ccccc21.O=C(O)C(F)(F)F (stereo not drawn)	90.28%
CCc1ccc(OCC(=O)N2CCN(CC)CC2)cc1	-2.93%
Cc1cccc(CN2CCN3C[C@H](Oc4cncnc4)C[C@H]3C2)n1.O=C(O)C(F)(F)F.O=C(O)C(F)(F)F	126.4%
CNC(=O)[C@@H]1C[C@H]2CN(C(=O)c3ccccn3)C[C@H]2N1C(C)C	-10.28%

Structure (SMILES)	Percent Effect
Cc1[nH]c2c(F)cccc2c1CC(=O)N1CCN(C2CCSCC2)CC1	-2.752%
CCN1C[C@@H]2CN(Cc3cccs3)C[C@@H]2C1=O.O=C(O)C(F)(F)F	-3.908%
COc1ccc(CN2C[C@H]3CCC[C@@H](CN(C)C4CC4)[C@H]3C2)cn1.O=C(O)C(F)(F)F.O=C(O)C(F)(F)F	14.86%
Cc1ccc([C@]2(O)CC[C@H]3CN(Cc4ccncc4)C[C@H]32)nc1	139.7%
COCCN1C[C@@H]2OCCN(c3ccnc(N(C)C)n3)[C@@H]2C1	104.4%
O=C(c1csc(-c2ncccn2)n1)N1CCN2CCCCC2C1 (stereo not drawn)	-3.286%
CCNC(=O)NC[C@H]1C[C@@H]2CCN1C[C@@H]2c1cc(-c2cccs2)nn1C	-4.515%
CCc1noc(CN2CCN(C(=O)Cc3ccc(F)cc3)CC2)n1	-6.192%
CNC(=O)[C@H]1C[C@@H]2CN(C(=O)c3cncc(C)c3)C[C@@H]2N1C	-44.11%
Cc1nc(O)cc(CN2CC=C(c3cnn(C(C)(C)C)c3)CC2)n1	6.105%
Cc1ccc(CN2C[C@H]3OC(=O)N(Cc4ccccn4)[C@H]3C2)o1	4.449%
Cc1nc(C(C)C)sc1C(=O)N1CCN(C2CN3CCC2CC3)CC1 (stereo not drawn)	76.14%
CN(Cc1cccnc1)[C@@H]1CN(CC2CC2)[C@@H]2CCCO[C@H]12.O=C(O)C(F)(F)F.O=C(O)C(F)(F)F.O=C(O)C(F)(F)F	-5.445%
O=C(O)C(F)(F)F.O=C(O)C(F)(F)F.c1ccc(OCC2C[C@@H]3[C@@H](C2)OCCN3Cc2ccoc2)nc1 (stereo partly drawn)	92.52%
Cc1oc(-c2ccco2)nc1CC(=O)N1CCN(C2CCC2)CC1	0.04228%
O=C(O)C(F)(F)F.O=C(O)C(F)(F)F.c1ccc(OCC2C[C@@H]3[C@@H](C2)OCCN3CC2CCOCC2)nc1 (stereo partly drawn)	96.17%
O=C(O)C(F)(F)F.c1cc(CN2CC[C@@H]3CN(c4cnccn4)C[C@@H]3C2)ccn1	126.3%
CC1CN(C)CCN1C(=O)COc1cccc(Oc2ccccn2)c1 (stereo not drawn)	82.16%
CN(C)C[C@]12COC[C@H]1CN(Cc1ccc3ccccc3n1)C2.O=C(O)C(F)(F)F.O=C(O)C(F)(F)F.O=C(O)C(F)(F)F	-5.05%
Cc1noc(C)c1CN1CC[C@@H]2O[C@H](COCC3CC3)CC[C@@H]21.O=C(O)C(F)(F)F	3.642%
O=C(C[C@@H]1COC[C@H]2CN(CC3CC3)C[C@@H]12)NCc1cccnc1.O=C(O)C(F)(F)F.O=C(O)C(F)(F)F	86.58%
O=C(O)C(F)(F)F.O=C(O)C(F)(F)F.O=C1N(c2cncnc2)CCC12CCCN(Cc1ccccn1)C2 (stereo not drawn)	-2.82%
